Screens from PubChem.
AmpC no deterg – blocks E. coli AmpC beta-lactamase in detergent-free assay | P00811 | Potency, µM (highest dose often 57.1 µM), for the others: at the highest dose activity change, negative = inhibition, actives largely listed as inhibitors | AID 485341 | 330,000 compounds, 0.52% hits | AmpC nitrocefin hydrolysis, absorbance 480 nm, 0.0001% Triton;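 further: potency means the concentration at half of the fitted maximal effect; plate controls were no compound for no effect and no enzyme for full effect; nearly all actives have a fitted effect of over 20% in size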
Target sequence (P00811 whole entry, looked up): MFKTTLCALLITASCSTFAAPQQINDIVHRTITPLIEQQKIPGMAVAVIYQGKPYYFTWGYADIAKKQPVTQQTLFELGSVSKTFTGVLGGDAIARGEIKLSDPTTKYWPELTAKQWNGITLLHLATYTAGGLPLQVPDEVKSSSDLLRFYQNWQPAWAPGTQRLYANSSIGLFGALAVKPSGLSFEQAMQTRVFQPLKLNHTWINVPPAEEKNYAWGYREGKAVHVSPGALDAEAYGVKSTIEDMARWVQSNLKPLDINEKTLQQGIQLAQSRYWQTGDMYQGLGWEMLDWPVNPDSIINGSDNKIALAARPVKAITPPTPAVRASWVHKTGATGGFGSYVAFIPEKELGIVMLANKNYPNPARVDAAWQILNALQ
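AmpC (5.3 nM in the dispensed reagent) in 20 mM phosphate pH 7.0 with 0.01% (detergent screen) or 0.0001% Triton X-100 was preincubated with compounds for 15 min at room temperature. Nitrocefin was then added from an 800 uM solution, and hydrolysis was followed at 480 nm.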
HCV inh – blocks hepatitis C virus; Potency, µM (highest dose often 41.8 µM), for inactives: at the highest dose activity change, negative = inhibition, usual class: inhibitors; Huh7.5.1 HCVcc-Cre infection, luciferase reporter, 44 h; 340,000 compounds, 3.4% hits; AID 651820; further: potency means the concentration at half of the fitted maximal effect
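Compounds are dispensed onto cells plated 4 h earlier at 1,000 per well, with HCVcc-Cre virus (about 0.5 moi) added next. Following 44 h of culture, luminescent signal is measured for 15 sec after 15 min with substrate at room temperature.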
AmpC detergent – blocks E. coli AmpC beta-lactamase in detergent assay | P00811 | AmpC hydrolysis of nitrocefin, absorbance 480 nm, 0.01% Triton | Potency, µM (titrated, usually from 114 µM), inactives show at the top dose activity change, negative = inhibition, most hits filed as inhibitors | 370,000 compounds, 0.041% hits | AID 485294;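 further: potency means the concentration at half of the fitted maximal effect; 0% = no-compound wells and -100% = no-enzyme wells; nearly all actives have a fitted effect of over 25% in size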
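AmpC (5.3 nM in the dispensed reagent) in 20 mM phosphate pH 7.0 with 0.01% (detergent screen) or 0.0001% Triton X-100 was preincubated with compounds for 15 min at room temperature. Nitrocefin was then added from an 800 uM solution, and hydrolysis was followed at 480 nm.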
FMDV antiviral – foot and mouth disease virus antiviral activity; 410,000 compounds, 1.2% hits; FMDV antiviral cell-based qHTS; Potency, µM (doses to about 57.9 µM), without a hit: at the highest dose activity change, negative = inhibition, most hits filed as inhibitors; AID 1159524; calls by dose curve; tested in HEK293T cells; further: read-out not given here; potency means the concentration at half of the fitted maximal effect; nearly all actives have a fitted effect of over 45% in size
HCMV antiviral – human cytomegalovirus inhibition; HFF cells, HCMV-luciferase reporter, 72 h; hits give low values; activity change, negative = inhibition, % at 57.5 µM; 410,000 compounds, 4.5% hits; in the data active means activity change below about -60%; inconclusive means no clear call, values can overlap the other calls; inactive means above about -39%
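After 16 h attachment at 37C, HFF cells received test compound and HCMV-luciferase (1 PFU/cell); reporter luminescence read 72 h later, data normalized against buffer-only and known inhibitor Salinomycin.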
* marks the source's active call; other numbers are inactive results; u = inconclusive; x = no result shown; [ ] = another dose, or the depositor's remark. Sampled rows, rich in hits. Any-hit rate of the full collection: about 7.3%. Unless noted, the call rests on the fitted dose curve; in most records, active means well fitted curve in the direction sought with a large enough effect; inconclusive means small, poorly fitted or top-dose-only effect, or another doubt; inactive means no such curve, though single readings can be large; an effect the other way counts as inactive or inconclusive. Unless noted, on the % scale 0 is the no-effect control and ±100 the full control effect.

SMILES | AmpC no deterg | HCV inh | AmpC detergent | FMDV antiviral | HCMV antiviral
CCSc1nnc(C(C)NC(=O)c2ccc(OC)cc2)n1C (stereo not drawn) | x | x | x | -6% | x
Cc1ccc(N2C(=O)[C@@H]3[C@H](C2=O)C2CCCN2[C@@H]3C(=O)c2ccccc2)cc1 (stereo partly drawn) | 6% | u | -3% | 0% | u
Cc1sc2nc[nH]c(=O)c2c1-c1ccc(Cl)cc1 | -25% | -12% | 0% | -19% | -74*
CN(CC(=O)Nc1ccc(Cl)c(C(F)(F)F)c1)C(=O)C1CSC2(C)CCC(=O)N12 (stereo not drawn) | 104% | 5% | 0% | u | 12
CCc1ccccc1N1CC23C=CC(O2)C(C(=O)O)C3C1=O (stereo not drawn) | 3.5µM* | 12% | 1% | -5% | 20
O=S(=O)(c1ccccc1)N1CCC(O)(CSc2ccc(F)cc2)CC1 | -24% | 11µM* | -10% | u | -86*
CCOCCCNC(=O)c1ccc2c(c1)ncn2-c1ccc(C)cc1C | 36% | -3% | -5% | -15% | -29
CC(C)NC(=S)N1CCN(Cc2ccc3c(c2)OCO3)CC1 | -5% | 0% | -13% | -15% | -38
O=C1c2cccnc2C(Nc2ccc(Cl)cc2)N1Cc1cccs1 (stereo not drawn) | 18% | 3% | -9% | -15% | -65*
COc1ccc(N2C(=O)[C@@H]3C[C@H]2CN3Cc2ccc3nccnc3c2)cc1Cl | x | x | x | -14% | x
Fc1ccc2nc(-c3ccc(CN4CCC5(CC4)CNc4ccccc45)cc3)c(-c3ccccc3)nc2c1 | x | x | x | x | -14
Clc1ccc(OCCN2CCOCC2)cc1Cl | 8% | -3% | 3% | 34% | -22
Cc1c(C(=O)N(C)C2CCOC2)sc2ncnc(NCc3ccc4c(c3)OCO4)c12 (stereo not drawn) | x | x | x | 11% | x
COc1ccc(OCc2cc(C(=O)N(C)Cc3cnccn3)no2)c(Cl)c1 | 63% | x | -13% | 29% | u
Fc1cccc(-c2cc3nc(-c4ccccc4)cc(N4CCC5(CC4)OCCO5)n3n2)c1 | -1% | -27% | 1% | -27% | -8
CC(NC(=S)NCc1ccc(F)cc1)C12CC3CC(CC(C3)C1)C2 (stereo not drawn) | -31% | -25% | 10% | -19% | -85*
CCCCN(CC)CCNC(=O)CN1C(=O)COc2ccc(S(=O)(=O)N3CCOCC3)cc21 | x | x | -6% | -3% | -4
O=S(=O)(CCc1nc2ccccc2[nH]1)c1ccc(Cl)cc1 | -16% | 2% | -4% | -6% | -61*
Cc1ccc(F)c(S(=O)(=O)NC(=O)C2(C)CCN2C(=O)Cc2ccccc2Cl)c1 (stereo not drawn) | x | x | x | 4% | 4
Cn1c(=O)c(=O)n(C)c2cc(S(=O)(=O)Nc3ccc4c(c3)OCCO4)ccc21 | -26% | 13% | 0% | 40µM* | -76*
CC(OC(=O)c1ccccc1C(=O)O)c1ccccc1 (stereo not drawn) | x | 19% | x | 2% | 10
COc1cc(CNCCN2CCOCC2)ccc1OCc1cccc(Cl)c1 | 26% | 8.9µM* | -2% | -11% | -16
Cc1cc(C)cc(NC(=O)c2cc(S(=O)(=O)N3CCOCC3)cn2C)c1 | x | x | 20% | -12% | 24
O=C1[C@H]2[C@@H](c3ccc(Cl)cc3)N3C(=O)N(c4cccc(Cl)c4)C(=O)[C@@]3(Cc3ccccc3)[C@H]2C(=O)N1C1CCCCC1 | -7% | 9% | 0% | -11% | -5
COc1cc(CN2CCc3nnc(C(NS(C)(=O)=O)C(C)C)n3CC2)ccc1F (stereo not drawn) | x | x | x | -8% | x
SMILES | AmpC no deterg | HCV inh | AmpC detergent | FMDV antiviral | HCMV antiviral
Cc1ccc(NC2=CC(=O)C(=O)c3ccccc32)cc1 | -12% | 10µM* | -10% | -39% | -104*
O=C1C=CC(=O)N1CCNc1ncc(C(F)(F)F)cc1Cl | -13% | u | u | 32µM* | -96*
Clc1cccc(-c2cccc3nccn23)c1Cl | x | x | x | -27% | -79*
Cc1ccc(CNc2cc(-c3nn4c(C)nnc4s3)ccc2C)s1 | -16% | u | 0% | -21% | 89
Cc1ccc(NS(=O)(=O)c2cccc(C(=O)NCCCN3CCCC3=O)c2)cc1 | -5% | -2%[8.37 µM] | u | 27% | -101*
CC(=O)c1c(C)[nH]c(C(=O)COc2cc(C)ccc2C(C)C)c1C | -21% | 5.6µM* | 8% | -14% | u
CC(C)N(C)S(=O)(=O)c1ccc(NC(=O)C2=COCCO2)cc1 | -12% | -10% | 5% | 27% | 2
NC1=NC[C@@H](Cc2ccc(O)cc2)N1CCc1cc(C(F)(F)F)cc(C(F)(F)F)c1 | 12% | 26% | 1% | -1% | 64
O=[N+]([O-])c1ccc(Oc2cnc3ccccc3n2)cc1 | -6% | -17% | -7% | 17% | -63*
CCCCN(CC)CCCNC(=O)c1csc2c1CCCCC2 | 0% | 35µM* | 3% | u | u
Cc1cccc(-n2c(SCC(=O)N3CC(=O)Nc4ccccc43)nc3ccccc3c2=O)c1C | u | u | -13% | u | -64*
Cc1cc(C)c2oc(C(=O)Nc3c(C(=O)c4ccccc4)oc4ccccc34)cc(=O)c2c1 | x | x | 16% | -19% | 16
CC(=O)Nc1sc(-c2ccc(Cl)cc2)nc1-c1ccccc1 | -8% | u | 5% | -2% | 0
O=C(NCc1ccccc1C(F)(F)F)c1cccc2c1C(=O)c1ccc(N3CCC(N4CCCCC4)CC3)cc1S2(=O)=O | x | x | x | -6% | -100*
COc1ccc(OC)c(CNC(=O)CCCn2ccc3cc(S(=O)(=O)N4CCCC4)ccc32)c1 | 26% | 10µM* | 3% | u | -38
COc1ccc(CN(C(=O)CSc2nnc(-c3c[nH]c4ccccc34)o2)c2ccc(F)cc2)cc1OC | -5% | 5µM* | -1% | u | -70*
CCC(=O)Nc1nc2ccccc2n1Cc1ccc(Cl)cc1 | 9% | u | 2% | u | -76*
COc1cc(C(=O)N/N=C(\C)c2ccccn2)cc(OC)c1OC | 13% | -25% | 1% | -13% | -88*
CN(CCO)C(=O)c1cn(C2CCN(Cc3c(F)cccc3Cl)CC2)nn1 | x | x | x | -11% | x
O=C(Nc1cc(Cl)ccc1-n1cncn1)c1ccco1 | x | -15% | x | -7% | 33
CCOc1ccc(C2CC(c3cccc(OC)c3)n3nc(N)nc3N2)cc1 (stereo not drawn) | 4.5µM* | 8% | u | -11% | 1
CCc1ccc(NC(=O)C2CCCN(S(=O)(=O)c3cccc4nonc34)C2)cc1 (stereo not drawn) | x | x | -1% | -15% | 4
COc1ccc(S(=O)(=O)N2Cc3ccccc3CC2C(=O)Nc2cccc(C)c2)cc1OC (stereo not drawn) | x | x | 23% | -28% | 16
C#CCOCCOCCOCCNc1nc(N2CCN(C(=O)CCCCCCCCCCNC(=O)[C@H](CCCCN)n3cc(C)nn3)CC2)nc(N2CCN(C(=O)CCCCCCCCCCNC(=O)[C@@H]([C@H](C)O)n3cc(C)nn3)CC2)n1 | 235% | 2.8µM* | 5% | -13% | x
CCn1c(/C=C/c2ccccc2F)nc2ccccc2c1=O | 20% | u | 0% | -15% | u
O=C(NCc1cccnc1)c1ccc(NC(=O)c2ccco2)cc1 | -15% | 4% | -4% | 40% | 9
Cn1c(=O)[nH]c(=O)c2c1nc(Br)n2CCCSc1nc2ccccc2o1 | 31% | u | u | 22µM* | -61*
